Compound activity (PubChem BioAssay)
Many of the other results were omitted from the sample, so hits are more common in it than they were.
PL synth Enamine – animal cell phospholipid biosynthesis inhibition, Enamine screen; ZR-82 CHO cells, pyrene fatty acid UV survival, CellTiter Blue; peroxisome-deficient CHO-K1 mutant line; plus DGAT-1, DGAT-2 and ACAT inhibitors; calls only at 10 µM; hit rate 0.4% among 20,000; AID 1347385;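 active = cell survival signal 2 SD away from solvent-only control wells, confirmed on one or two retests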;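 also: 3 h compound exposure then viability read about one day after UV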
Numbers without * were called inactive; i = inactive; + = active, no number.

SMILES	PL synth Enamine
Cc1cc(C(=O)CN2C(=O)C(=O)N(CCc3cccs3)C2=O)c(C)n1CC(F)(F)F	i
Fc1ccc(NN=C2c3ccccc3-c3ccccc32)cc1	+
O=C(CN1C(=O)NC2(CCCC2)C1=O)NC1=NCCS1	i
OCCCNc1ncnc2sccc12	i
C=CCn1c(SCc2cscn2)nnc1C1CCS(=O)(=O)C1 (stereo not drawn)	i
Cc1ccc(C(=O)C(C)Sc2nnc(-c3ccc4c(c3)OCO4)o2)cc1C (stereo not drawn)	i
COc1ccc(OC)c(N=Nc2c(C)nn(-c3ccccc3)c2N)c1	i
Cc1nc(N)sc1N=Nc1c(Cl)cc(Cl)cc1Cl	i
Cc1[nH]c2ccccc2c1C(c1c(C)[nH]c2ccccc12)C(C)C	i
O=C(NC1CCCCC1)NN1C(=O)/C(=C\c2cccs2)SC1=S	i
c1ccc2c(c1)CC/C(=N\Nc1nc3ccccc3s1)C2	i
O=C1Nc2ccc(Br)cc2C1(O)C(F)(F)F (stereo not drawn)	i
COCCNC(=S)N/N=C/c1cccs1	i
c1ccc(-c2cn3nc(-c4ccccc4)n4c3c2CCCC4)cc1	i
O=S1(=O)CC/C(=N/Nc2nc3ccccc3s2)c2cc(F)ccc21	+
O=C1Nc2ccc([N+](=O)[O-])cc2C12NNc1ccccc1O2 (stereo not drawn)	+
CCCc1cc(=O)[nH]c(SCc2nc3sc(C)c(C)c3c(=O)[nH]2)n1	i
Cc1cc(C)nc(NNc2ncnc(N)c2[N+](=O)[O-])n1	i
C/C(=N\NC(=O)OC(C)(C)C)c1cccs1	i
CN1/C(=C\C=Nc2c(F)c(F)c(F)c(F)c2F)C(C)(C)c2ccccc21	i
O=C(OCc1cc(=O)n2cc(Br)ccc2n1)c1csc2c1CCCC2	i
Cc1noc(C)c1C(=O)OCC(=O)NCCN1C(=O)CSC1=O	i
O=[N+]([O-])c1ccc(N2CCN(CCO)CC2)cc1SCCO	i
CN(C)c1ccc(/C=C/c2cccc[n+]2C)cc1	i
C=CCN=c1scc(-c2cc3ccccc3o2)n1/N=C/c1ccccc1Br	i
SMILES	PL synth Enamine
O=[N+]([O-])c1ccc(C2CN=C(NC3CCCCC3)S2)cc1 (stereo not drawn)	i
Fc1ccc(C2=CC(c3cccc(Br)c3)n3ncnc3N2)cc1 (stereo not drawn)	i
O=[N+]([O-])c1ccc(Cl)c(S(=O)(=O)Nc2ccc(SC(F)F)cc2)c1	i
CCOC(=O)c1c(C)[nH]c(N=Nc2ccc3c(c2)OCO3)c1C	+
Cc1ccc(-c2nnc(N/N=C/c3c(-c4ccccc4)nc4ccccn34)c3ccccc23)cc1C	+
O=C1C2Sc3[nH]c(=O)sc3C(c3ccc([N+](=O)[O-])cc3)C2C(=O)N1c1ccc(Br)cc1 (stereo not drawn)	i
Cc1sc2ncnc(NCC(C)O)c2c1C (stereo not drawn)	i
O=C(O)CCCCCNS(=O)(=O)c1ccc(Cl)s1	i
Cc1nn(-c2ccccc2)c(N)c1N=Nc1ccc([N+](=O)[O-])c(C(F)(F)F)c1	+
CN(C)S(=O)(=O)c1ccc(Cl)c(N=Nc2sc(N)nc2-c2cc(F)ccc2F)c1	i
Nc1ccc(N=Cc2ccc3c(c2)OCCO3)cc1	i
CC1(C)C2CC=C(/C=N/NC(=S)NC3CCCCC3)C1C2 (stereo not drawn)	+
CCOc1ccc(S(=O)(=O)N(C)C2CCS(=O)(=O)C2)cc1 (stereo not drawn)	i
Cc1cc([N+](=O)[O-])ccc1NP1(=O)/C(=C2/N(C)c3ccccc3C2(C)C)C=NN1c1ccccc1 (stereo not drawn)	i
CC(C)(CO)N(Cc1nc2ccsc2c(=O)[nH]1)Cc1nc2ccsc2c(=O)[nH]1	i
C=CCNC(=S)Nc1ccc(F)c(Cl)c1	i
C(=N\N1CCN(C(c2ccccc2)c2ccccc2)CC1)/c1c(-c2ccccc2)nc2ccccn12	i
Oc1c(I)cc(I)cc1/C=N/n1c(-c2ccc(Cl)cc2Cl)n[nH]c1=S	i
Cc1c(C2Sc3ccccc3NC2=O)c2ccccn2c1C1Sc2ccccc2NC1=O (stereo not drawn)	+
Cc1nc(N2CCCC2)c2c3c(sc2n1)CCCC3	i
C=CCn1c(SCC(C)C)nc2sc3c(c2c1=O)CCCC3	i
O=C(CCN1C(=O)C2CC=CCC2C1=O)NCc1ccco1 (stereo not drawn)	i
O=C1Nc2ccc(Br)cc2C12NNc1ccccc1O2 (stereo not drawn)	+
Cc1ccc(-n2nc(C)c(N=Nc3ccccc3C)c2N)cc1	i
O=C1CSC2=NCN(c3ccc(Cl)c(Cl)c3)CN12	i
Fc1ccc(F)c(NC(=S)NC2CCCCC2)c1	i
Clc1ccc(-c2noc(CSc3nncs3)n2)cc1	i
CC(NS(=O)(=O)c1ccc(F)c(F)c1)C12CC3CC(CC(C3)C1)C2 (stereo not drawn)	i
S=C(NNc1ccnc2cc(Cl)ccc12)Nc1ccccc1Cl	+
Cc1cc(C(=O)CSc2nnc(C3CC3)n2C2CC2)c(C)s1	i
